Records with an inconclusive call do not appear. Unmarked numbers belong to inactive results. The source made the active and inactive calls. Calls follow the shape of the dose curve; as a rule, active = well fitted cell-killing curve with a large enough effect; inconclusive = small, poorly fitted or top-dose-only effect, or effect the other way; inactive = flat fitted curve, though single readings scatter.

The source of these data is PubChem BioAssay (NCATS).
% is scaled to controls: 0 for no effect and ±100 for the full control effect; potency is read from the fitted curve at half-maximal effect.

The nature of this test: qHTS assay for cell viability of the p53RE-bla HCT-116 cell line (AID 743292). Also: nearly all actives have a fitted effect of over 55% in size. Conditions: p53RE-bla HCT-116 viability, ATP luminescence, 16 h; series mostly up to 95 µM; activity change, negative = cytotoxicity: at the top concentration. From the text: U.S. Tox21 Program National Center for Advancing Translational Sciences [NCATS] NIH Chemical Genomics Center [NCGC] U.S. Environmental Protection Agency [EPA] National Institutes of Environmental Health Sciences [NIEHS] National Toxicology Program [NTP] U.S. Food and Drug Administration [FDA] Tox21 Assay Overview: The CellTiter-Glo Luminescent Cell Viability Assay (Promega, Madison, WI) is a homogeneous method to determine the number of viable cells in culture based on quantitation of the ATP present, which signals the presence of metabolically active cells. This cell viability assay was used to screen environmental chemicals in the CellSensor p53RE-bla HCT-116 cell line (Invitrogen).
Tox21 Assay Protocol Summary: Cell viability after compound treatment was measured using a luciferase-coupled ATP quantitation assay (CellTiter-Glo viability assay, Promega, Madison, WI) in CellSensor p53RE-bla HCT-116 cell line (Invitrogen). Total intracellular ATP content corresponds to the number of metabolically competent cells after compound treatment. The cells were dispensed at 4,000 cells/5 uL/well in 1,536-well white/solid bottom assay plates using a Flying Reagent Dispenser (Aurora Discovery, San Diego, CA). The cells were incubated for 5 h at 37 C, followed by the addition of 23 nL of compounds dissolved in DMSO, positive controls or DMSO only using a pintool work station (Kalypsys, San Diego, CA). The assay plates were incubated for 16 h at 37 C, followed by the addition of 5 uL/well of CellTiter-Glo reagent. After 30 min incubation at room temperature, the luminescence intensity of the plates was measured using a ViewLux plate reader (PerkinElmer, Shelton, CT).
For orientation: In qHTS, concentration-response curves come from the screen itself.
Turning to `O=[N+]([O-])c1ccc(Cl)c([N+](=O)[O-])c1`, the “activity change, negative = cytotoxicity” value is -4.47%. Still for that read-out and setting: for `CNC(=O)Oc1cc(C)c(SC)c(C)c1` the value was 10%. As for `CC[C@H](C)[C@H]1O[C@]2(C=C[C@@H]1C)C[C@@H]1C[C@@H](C/C=C(\C)[C@@H](O[C@H]3C[C@H](OC)[C@@H](O[C@H]4C[C@H](OC)[C@@H](NC)[C@H](C)O4)[C@H](C)O3)[C@@H](C)/C=C/C=C3\CO[C@@H]4[C@H](O)C(C)=C[C@@H](C(=O)O1)[C@]34O)O2`, the Potency is 28.2 µM (active). For the compound `CCOCn1c(-c2ccc(Cl)cc2)c(C#N)c(Br)c1C(F)(F)F`, the Potency is 6.31 µM (active). For `OC(c1ccc(Cl)cc1)(c1cncnc1)c1ccccc1Cl` (stereo not given), the “activity change, negative = cytotoxicity” value was 1.05%. For `Cc1cccc2sc3nncn3c12`, the “activity change, negative = cytotoxicity” value was -0.102%.

As for `CC(c1ccc(O)cc1)(c1ccc(O)cc1)c1ccc(O)cc1`, the “activity change, negative = cytotoxicity” value is -22.3%. As for `Clc1ccc([C@]2(Cn3cncn3)C[C@@H](Br)CO2)c(Cl)c1`, the Potency entry was “inactive”. `CNC(=O)O/N=C(\C)SC`: the “activity change, negative = cytotoxicity” value is -11.9%. For `CNc1cnn(-c2cccc(C(F)(F)F)c2)c(=O)c1Cl`, the “activity change, negative = cytotoxicity” value was -1.33%. The same measure, in the same setting: with `CC(C)=C[C@@H]1[C@@H](C(=O)OCN2C(=O)C3=C(CCCC3)C2=O)C1(C)C` the figure was -20.6%; with `CCC/C(=N\OCC)C1=C(O)CC(CC(C)SCC)CC1=O` (stereo not given), 7.33%; with `CCOP(=S)(OCC)SCSP(=S)(OCC)OCC`, -4.62%. Still for that read-out and setting: with `CCCSP(=O)(OCC)Oc1ccc(Br)cc1Cl` (stereo not given) the figure was -0.734%. Turning to `CC1=NNC(=O)N(/N=C/c2cccnc2)C1`, the “activity change, negative = cytotoxicity” value was -0.3%.

In the case of `CC1(C)CN=C(NN=C(/C=C/c2ccc(C(F)(F)F)cc2)/C=C/c2ccc(C(F)(F)F)cc2)NC1`, the Potency is 50.1 µM (active). For the compound `CCSCCSP(=O)(OC)OC`, the “activity change, negative = cytotoxicity” value is 10.3%. Same read-out and setting: for `C=C(C)C(=O)OCC(CC)CCCC` (stereo not given) the value was 1.16%; for `CCOP(=S)(NC(C)C)Oc1ccccc1C(=O)OC(C)C` (stereo not given), 9.3%. For `CCSC(C)CC1CC(=O)C(/C(CC)=N/OC/C=C/Cl)=C(O)C1` (stereo not given), the “activity change, negative = cytotoxicity” value was -26.8%. Still for that read-out and setting: with `N#Cc1c[nH]cc1-c1cccc2c1OC(F)(F)O2` the figure was 7.2%; with `CON(C)C(=O)Nc1ccc(Cl)c(Cl)c1`, -12.8%; with `CCOP(=O)(O)C(N)=O`, -11.2%.

Take `CN/C(=N/[N+](=O)[O-])NCC1CCOC1` (stereo not given): the “activity change, negative = cytotoxicity” value is -4.89%. For the compound `O=[As](O)(O)O`, the “activity change, negative = cytotoxicity” value is -3.02%.

As to `C/C(=N\C(N)=O)N(C)Cc1ccc(Cl)nc1`, the “activity change, negative = cytotoxicity” value was -8.94%.

For `CC(Oc1cc(Cl)c(Cl)cc1Cl)C(=O)O` (stereo not given), the “activity change, negative = cytotoxicity” value was 9.35%. Consider `CCOC(=O)Nc1cccc(OC(=O)Nc2ccccc2)c1`, for which the “activity change, negative = cytotoxicity” value is -12.1%. Take `c1ccc2cc3c(cc2c1)-c1cccc2cccc-3c12`: the Potency entry is “inactive”. In the case of `Cc1ccccc1CO[C@@H]1C[C@@]2(C(C)C)CC[C@]1(C)O2`, the “activity change, negative = cytotoxicity” value is -1.89%. Same read-out and setting: for `O=C1NCCN1Cc1ccc(Cl)nc1` the value was -1.72%; for `CCCCC(CC)COC(=O)Cl` (stereo not given), -0.0511%; for `CCNc1nc(NC(C)C)nc(SC)n1`, 11%. With `Clc1ccc([C@]2(Cn3cncn3)C[C@H](Br)CO2)c(Cl)c1`, the Potency entry was “inactive”. Regarding `CCOP(=S)(OCC)SCn1nnc2ccccc2c1=O`, the “activity change, negative = cytotoxicity” value is 0.946%. The same measure, in the same setting: with `CC(C)(C)C(=O)[C@H](Oc1ccc(Cl)cc1)n1cncn1` the figure was -0.535%; with `C/C=C(\C)C(=O)O[C@H]1C[C@@H](OC(C)=O)[C@@]2(C(=O)OC)CO[C@H]3[C@@H](O)[C@@](C)([C@]45O[C@@]4(C)[C@H]4C[C@@H]5O[C@@H]5OC=C[C@@]54O)[C@H]4[C@]1(CO[C@]4(O)C(=O)OC)[C@@H]32`, -20.4%.

Consider `CCOP(OCC)OCC`, for which the “activity change, negative = cytotoxicity” value was 11.4%. On the same count and under the same terms, with `CCOP(=O)(OCC)SCSC(C)(C)C` the figure was -8.76%; with `CC(C)(C)OOC(C)(C)c1ccc(C(C)(C)OOC(C)(C)C)cc1`, -3.57%.
